One assay deals with Albumin (Bos taurus) (UniProt P02769). Nature of the assay: compounds binding labelled BSA control protein – biochemical, small-molecule microarray, Alexa647 label, 635/667 nm fluorescence, artefact control for SMM control protein annotation, profiling panel (AID 1118).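 Further: score merges 667 nm emission intensity and signal-to-noise per printed compound spot.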 The following applies: BSA-A647 binding, fluorescence 635 nm, higher = more signal.
A short description of assay [1]: probe aXIP binding to arrayed compounds – biochemical, NeuroSMM set, 635/667 nm fluorescence, primary screen (AID 1119).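 Further: probe is the protein aXip251-270 applied at 1 µg/mL to compound-printed slides; binding of probe to printed compounds measured as 667 nm fluorescence plus signal to noise.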 The following applies: small-molecule microarray, higher = more signal, called active from +8 up or from −8 down.
Assay [2] is described as follows: probe aNOTCH3 binding on compound microarray – biochemical, small-molecule microarray, 635/667 nm fluorescence, primary screen (AID 1120).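 Further: probe is a biotin-tagged antibody raised against NOTCH3 rather than NOTCH3 protein; score merges spot fluorescence near 667 nm with spot signal to noise.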 Particulars: higher = more signal.
Assay [3] in a line: probe aNOTCH2 binding on compound microarray – biochemical, small-molecule microarray, 635/667 nm fluorescence, primary screen (AID 1121).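 Further: score merges feature fluorescence read at 667 nm with its signal to noise.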 The following applies: higher = more signal.
Assay [4] addresses Carbonic anhydrase 2 (Homo sapiens) (UniProt P00918). Put plainly: compounds binding carbonic anhydrase 2 – biochemical, small-molecule microarray, Alexa647-labelled CAII, profiling panel (AID 1122). Particulars: CAII-A647 binding fluorescence, higher = more signal.
Assay [5] in a line: COS7 lysate on small-molecule microarray, probe aHis, 635 nm (AID 1123).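 Further: z-score combines 667nm fluorescence intensity with signal-to-noise per printed compound spot.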 The following applies: COS7 cell lysate, fluorescence, higher = more signal.
The nature of assay [6]: probe aLAP1 signal on lysate-treated microarray – cell lysate, small-molecule microarray, COS7 lysate, primary screen (AID 1124).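 Further: lysate comes from COS7 cells expressing LAP1 and is applied at 0.3 µg/mL; score merges spot fluorescence near 667 nm with signal-to-noise over triplicate slides.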 The following applies: probe aLAP1, fluorescence, higher = more signal.
A further assay has as its system Sam68 (KHDRBS1). Nature of the assay: compounds binding KHDRBS1 protein – biochemical, small-molecule microarray, 635 nm fluorescence, primary screen (AID 1125).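 Further: score merges 667 nm channel intensity with signal to noise over triplicate slides.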 The following applies: higher = more signal.
Assay [7] concerns Chordin-like protein 2 (CHRDL2). Nature of the assay: compounds binding chordin-like 2 – biochemical, small-molecule microarray, 635 nm fluorescence, primary screen (AID 1126).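 Further: printed compound slides probed with Chrdl2 protein at 4 µg/mL for 1 h at 4 C; score merges 667 nm emission intensity with signal to noise over three replicate slides.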 Particulars: fluorescence 635 nm, higher = more signal.
In assay [8] the target is Concanavalin-A (Canavalia ensiformis) (UniProt P02866). Put plainly: compounds binding concanavalin A lectin – biochemical, small-molecule microarray, Alexa647 label, 635 nm, artefact control for SMM control protein annotation, primary screen (AID 1127).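 Further: z combines 667 nm emission intensity with signal-to-noise across three replicate slides.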 The following applies: ConA-A647 binding fluorescence, higher = more signal.
Concanavalin-A (Canavalia ensiformis), sequence (P02866 whole entry, looked up): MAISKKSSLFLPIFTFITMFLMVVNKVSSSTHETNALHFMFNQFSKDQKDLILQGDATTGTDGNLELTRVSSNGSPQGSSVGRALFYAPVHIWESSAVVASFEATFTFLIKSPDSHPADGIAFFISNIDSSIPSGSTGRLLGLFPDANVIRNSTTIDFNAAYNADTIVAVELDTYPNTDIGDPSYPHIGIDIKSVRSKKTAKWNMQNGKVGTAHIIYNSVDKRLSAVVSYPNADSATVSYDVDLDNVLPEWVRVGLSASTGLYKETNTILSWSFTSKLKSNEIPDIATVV
Assay [9] in a line: compounds binding Alexa647 anti-His antibody – biochemical, small-molecule microarray, 635 nm fluorescence, artefact control for SMM control protein annotation, primary screen (AID 1128).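 Further: score merges feature fluorescence with signal-to-noise for each printed compound spot.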 The following applies: higher = more signal.
The test system of assay [10] is Human papillomavirus type 1a E7 protein (residues 1-88). Nature of the assay: HPV1a E7 small-molecule binders, primary screen, biochemical, small-molecule microarray, residues 1-88, 635 nm (AID 1129). The following applies: small-molecule microarray binding, fluorescence 635 nm; higher = more signal.
Assay [11] deals with Focal adhesion kinase 1 (Homo sapiens) (UniProt Q05397). Put plainly: PTK2 protein binding on printed compound slides – biochemical, small-molecule microarray, 635/667 nm fluorescence, BSA, DTT, primary screen (AID 1130).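 Further: composite of spot emission at 667 nm and signal to noise over triplicate slides.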 Particulars: 635 nm fluorescence, higher = more signal.
Focal adhesion kinase 1 (Homo sapiens), sequence (Q05397 whole entry, looked up): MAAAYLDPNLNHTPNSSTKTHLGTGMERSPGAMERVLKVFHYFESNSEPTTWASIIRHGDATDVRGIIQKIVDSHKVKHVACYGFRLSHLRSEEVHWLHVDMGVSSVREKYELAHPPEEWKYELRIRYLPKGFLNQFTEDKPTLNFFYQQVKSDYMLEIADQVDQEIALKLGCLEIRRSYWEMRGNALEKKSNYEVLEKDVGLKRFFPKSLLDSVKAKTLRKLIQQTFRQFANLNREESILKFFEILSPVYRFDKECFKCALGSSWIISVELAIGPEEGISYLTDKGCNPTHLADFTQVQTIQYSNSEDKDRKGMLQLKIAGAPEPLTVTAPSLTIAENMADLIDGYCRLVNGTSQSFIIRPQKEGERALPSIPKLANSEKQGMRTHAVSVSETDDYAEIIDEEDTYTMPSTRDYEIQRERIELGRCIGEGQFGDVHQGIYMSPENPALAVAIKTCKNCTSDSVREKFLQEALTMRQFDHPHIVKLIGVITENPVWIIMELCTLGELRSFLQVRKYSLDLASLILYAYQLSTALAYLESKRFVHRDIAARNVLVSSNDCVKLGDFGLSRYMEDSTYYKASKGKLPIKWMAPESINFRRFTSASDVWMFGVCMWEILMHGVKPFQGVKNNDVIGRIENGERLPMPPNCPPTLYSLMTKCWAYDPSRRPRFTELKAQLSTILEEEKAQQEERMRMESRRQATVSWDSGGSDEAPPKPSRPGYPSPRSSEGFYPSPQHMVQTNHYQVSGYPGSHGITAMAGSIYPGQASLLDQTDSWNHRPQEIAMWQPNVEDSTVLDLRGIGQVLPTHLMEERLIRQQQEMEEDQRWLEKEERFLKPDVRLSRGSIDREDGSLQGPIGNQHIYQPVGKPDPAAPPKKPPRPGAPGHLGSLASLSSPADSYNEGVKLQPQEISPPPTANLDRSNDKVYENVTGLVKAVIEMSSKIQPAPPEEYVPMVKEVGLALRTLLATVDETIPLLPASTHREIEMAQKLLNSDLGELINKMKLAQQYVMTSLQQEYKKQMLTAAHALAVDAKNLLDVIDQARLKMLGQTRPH
Assay [12] concerns Fibrinogen (Alexa647-labelled). Nature of the assay: Alexa647-fibrinogen binding to printed small molecules – biochemical, small-molecule microarray, 635/667 nm fluorescence, artefact control for SMM control-protein annotation, profiling panel (AID 1131).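 Further: z-score merges 667 nm fluorescence with per-spot signal-to-noise over triplicate slides.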 Particulars: fibrinogen-A647 binding fluorescence, higher = more signal.
For assay [13], the target named is Follistatin (Homo sapiens) (UniProt P19883). Put plainly: FST protein binding to printed compounds – biochemical, small-molecule microarray, 635/667 nm fluorescence, primary screen (AID 1132). Particulars: 635 nm fluorescence, higher = more signal.
Follistatin (Homo sapiens), sequence (P19883 whole entry, looked up): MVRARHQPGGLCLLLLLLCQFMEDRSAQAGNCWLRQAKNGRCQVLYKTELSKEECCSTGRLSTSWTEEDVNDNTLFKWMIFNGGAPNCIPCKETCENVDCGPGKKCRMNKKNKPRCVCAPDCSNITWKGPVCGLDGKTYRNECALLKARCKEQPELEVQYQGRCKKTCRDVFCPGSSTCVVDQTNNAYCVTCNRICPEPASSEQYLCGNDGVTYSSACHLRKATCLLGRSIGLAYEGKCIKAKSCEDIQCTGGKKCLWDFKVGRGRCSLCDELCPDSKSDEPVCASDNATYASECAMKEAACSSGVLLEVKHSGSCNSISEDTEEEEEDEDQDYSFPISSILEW
The target in assay [14] is Fibroblast growth factor 2 (Homo sapiens) (UniProt P09038). Nature of the assay: basic fibroblast growth factor binding to printed compounds – biochemical, small-molecule microarray, 635/667 nm fluorescence, primary screen (AID 1133). The following applies: FGF2, fluorescence 635/667, higher = more signal.
Fibroblast growth factor 2 (Homo sapiens), sequence (P09038 whole entry, looked up): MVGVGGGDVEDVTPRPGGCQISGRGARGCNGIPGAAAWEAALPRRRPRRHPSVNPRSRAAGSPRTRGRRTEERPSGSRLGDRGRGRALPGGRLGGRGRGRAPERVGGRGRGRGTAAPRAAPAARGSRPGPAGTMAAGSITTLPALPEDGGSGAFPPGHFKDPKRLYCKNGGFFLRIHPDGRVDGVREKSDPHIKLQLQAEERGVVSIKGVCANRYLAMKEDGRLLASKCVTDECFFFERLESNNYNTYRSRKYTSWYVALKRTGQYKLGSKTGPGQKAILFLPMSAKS
The nature of assay [15]: JC-1 mitochondrial potential readout, lung cancer cells – cell-based, A549, JC-1 fluorescence, basal, 24 h, 100 nL, profiling panel (AID 1138).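 Further: A549 lung adenocarcinoma cells under basal conditions with no added stimulus; test concentration not given here.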 Particulars: higher = more signal.
The next assay has as its system Lefty1. Put plainly: Lefty1 protein binding to printed compounds – biochemical, small-molecule microarray, 635/667 nm fluorescence, primary screen (AID 1139). The following applies: fluorescence 635/667, higher = more signal.
For assay [16], the system named is wheat germ agglutinin (Triticum aestivum), Alexa647-labelled. Put plainly: Alexa647-WGA lectin binding to printed small molecules – biochemical, small-molecule microarray, 635/667 nm fluorescence, artefact control for SMM control-protein annotation, profiling panel (AID 1140).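 Further: score merges 667 nm feature emission with signal to noise over triplicate slides.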 Particulars: WGA-A647 binding, 635 nm fluorescence, higher = more signal.
The target of assay [17] is Luciferin 4-monooxygenase (Photinus pyralis) (UniProt P08659). Nature of the assay: inhibition of purified Photinus pyralis luciferase – biochemical, luminescence, purified enzyme, 2006 set, primary screen (AID 1141).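 Further: cell-free assay with purified firefly luciferase at 100 ng per well in PBS; test concentration not given here.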 Particulars: purified firefly luciferase, SteadyGlo luminescence, 30 min; higher = more signal, called active from +8 up or from −8 down.
Luciferin 4-monooxygenase (Photinus pyralis), sequence (P08659 whole entry, looked up): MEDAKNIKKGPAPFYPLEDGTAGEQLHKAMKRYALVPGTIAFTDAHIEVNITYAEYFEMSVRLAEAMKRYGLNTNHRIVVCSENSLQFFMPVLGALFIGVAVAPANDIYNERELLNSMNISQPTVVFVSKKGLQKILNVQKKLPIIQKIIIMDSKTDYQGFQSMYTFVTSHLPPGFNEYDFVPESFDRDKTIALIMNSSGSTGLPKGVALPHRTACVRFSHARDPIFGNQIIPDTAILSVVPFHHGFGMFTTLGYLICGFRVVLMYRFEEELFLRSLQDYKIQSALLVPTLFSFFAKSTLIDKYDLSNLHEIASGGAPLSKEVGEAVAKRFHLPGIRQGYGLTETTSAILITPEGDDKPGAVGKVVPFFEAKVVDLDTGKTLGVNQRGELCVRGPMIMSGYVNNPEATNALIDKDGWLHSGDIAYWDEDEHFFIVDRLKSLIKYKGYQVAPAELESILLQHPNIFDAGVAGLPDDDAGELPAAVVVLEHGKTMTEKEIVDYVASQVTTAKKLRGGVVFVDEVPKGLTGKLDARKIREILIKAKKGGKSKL

Calls of active or inactive are those of the source.

In PubChem BioAssay one finds composite z-score, composite Z-score and z-score data, which are given here for 5 molecules.

Albumin (Bos taurus), sequence (P02769 whole entry, looked up): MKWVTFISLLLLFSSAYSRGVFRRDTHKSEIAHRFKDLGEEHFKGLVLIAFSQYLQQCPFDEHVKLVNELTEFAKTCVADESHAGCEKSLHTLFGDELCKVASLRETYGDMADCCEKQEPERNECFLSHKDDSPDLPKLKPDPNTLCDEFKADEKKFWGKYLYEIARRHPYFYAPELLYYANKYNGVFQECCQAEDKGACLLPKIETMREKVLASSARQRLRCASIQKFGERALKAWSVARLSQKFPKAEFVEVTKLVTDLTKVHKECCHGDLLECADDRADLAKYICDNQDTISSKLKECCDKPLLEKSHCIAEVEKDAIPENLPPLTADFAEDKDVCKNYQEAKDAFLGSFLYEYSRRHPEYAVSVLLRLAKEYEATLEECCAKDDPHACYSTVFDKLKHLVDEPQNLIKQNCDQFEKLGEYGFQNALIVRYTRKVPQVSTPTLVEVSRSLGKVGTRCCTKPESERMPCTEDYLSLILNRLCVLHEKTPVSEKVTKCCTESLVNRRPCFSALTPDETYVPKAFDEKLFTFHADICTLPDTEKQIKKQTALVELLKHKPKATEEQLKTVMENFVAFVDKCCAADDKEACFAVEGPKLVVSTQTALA

`CC(CCN1CCc2nc(-c3ccccc3)c(-c3ccccc3)cc2C1)=NOC[C@@H](C)[C@H](OCc1ccccc1)C(C)C`: the composite z-score with Albumin (Bos taurus) was 0.474; in [2], 0.0375; in assay [3], -0.177; in assay [4], -0.0642; in [5] it was 0.271; in assay [6] it was -0.2. The composite z-score is -1.19 in the assay on Sam68 (KHDRBS1); -1.11 in assay [7]; -0.198 in [8]; 1.45 in assay [9]; -1.69 in assay [10]; 0.123 in assay [11]. The composite z-score in assay [12] was -0.242; in assay [13] it was -1.45; in assay [14], -1.14; in the assay with Lefty1, -0.677; in assay [16] it was -0.469. Also, the composite Z-score in assay [1] is -0.193 (inactive). For the same molecule, the z-score in assay [15] is 0.436; in [17] it was -1.09 (inactive).
Consider `CC(CCN1CCc2nc(-c3ccccc3)c(-c3ccccc3)cc2C1)=NO[C@@H](C)c1cn([C@H](CO)Cc2ccccc2)nn1`, for which the composite z-score is 0.908 with Albumin (Bos taurus); 0.0242 in [2]; -0.117 in assay [3]; 0.526 in [4]; -0.478 in [5]; -0.208 in assay [6]. Moreover, the composite z-score in the assay with Sam68 (KHDRBS1) is -0.163; in assay [7], 0.0808; in [8] it was -0.602; in assay [9] it was -0.0253; in assay [10], 0.219; in assay [11], 0.0807. For the same molecule, the composite z-score came to 0.929 in [12]; 0.408 in assay [13]; 0.453 in assay [14]; 0.342 in the assay on Lefty1; 0.706 in [16]. Also, the composite Z-score in [1] was 0.715 (inactive). Also, the z-score in [15] is 1.22; in assay [17], -1.77 (inactive).
Take `CCOC(=O)CCN1C(=O)[C@H]2[C@H]3[C@H](O)[C@H](O)CC(=NOCc4ccccc4)[C@@H]3CC[C@H]2C1=O`: the composite z-score in the assay with Albumin (Bos taurus) was 0.762; in assay [2], -0.0996; in assay [3], -0.199; in [4], 0.381; in assay [5], 0.317; in assay [6] it was 0.784. Moreover, the composite z-score was 0.37 with Sam68 (KHDRBS1); 0.116 in assay [7]; 0.246 in assay [8]; -0.261 in assay [9]; 0.717 in [10]; 0.163 in [11]. Besides, the composite z-score was 0.983 in assay [12]; 0.722 in assay [13]; 0.383 in [14]; 0.963 in the assay on Lefty1; -0.0855 in [16]. In addition, in [1], the composite Z-score was 0.415 (inactive). Also, the z-score in assay [15] is -0.217; in assay [17], 0.883 (inactive).
With `[N-]=[N+]=Nc1ccccc1C[C@@]1(C(N)=O)N=C(c2ccc(OCCCO)cc2)O[C@@H]1c1ccccc1`, the composite z-score with Albumin (Bos taurus) was 0.841; in assay [2] it was -0.0014; in assay [3] it was -0.0633; in assay [4], 0.723; in assay [5], 1.74; in assay [6] it was 0.567. For the same molecule, the composite z-score in the assay on Sam68 (KHDRBS1) was 1.05; in assay [7], -1.26; in assay [8] it was 0.704; in assay [9], 0.42; in [10], 1.02; in [11] it was 0.645. Besides, the composite z-score in assay [12] is -0.367; in [13] it was 0.283; in assay [14] it was -0.403; in the assay with Lefty1, -1.27; in assay [16], 0.402. Besides, the composite Z-score in assay [1] is 0.0117 (inactive). In addition, the z-score was -0.971 in assay [15] and -3.86 (inactive) in assay [17].
Turning to `C=CC[C@@H]1C=C[C@H](ON=C2c3cc(OC)ccc3O[C@H](c3cccc(OC)c3)[C@H]2O)[C@@H](CO)O1`, the composite z-score in the assay with Albumin (Bos taurus) was 0.764; in assay [2], -0.253; in assay [3] it was -0.0956; in assay [4], 0.427; in assay [5] it was 0.425; in assay [6], 0.266. The composite z-score was -0.194 in the assay on Sam68 (KHDRBS1); 0.105 in [7]; -0.302 in [8]; -0.738 in assay [9]; -0.133 in assay [10]; 0.374 in assay [11]. Further, the composite z-score in [12] is 0.352; in assay [13], -0.0389; in assay [14], 0.369; with Lefty1, 0.873; in assay [16] it was 0.499. For the same molecule, the composite Z-score in [1] is 0.196 (inactive). Besides, the z-score is -0.102 in assay [15] and -0.101 (inactive) in [17].
